Results on 9 molecules are retold here after PubChem BioAssay (Tox21).

A short description of assay [1]: qHTS assay to identify small molecule agonists of the peroxisome proliferator-activated receptor delta (PPARd) signaling pathway - cell viability counter screen (AID 743211). Note: nearly all actives have a fitted effect of over 55% in size. The method in brief: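 Viability of GeneBLAzer PPARd UAS-bla HEK293H cells was assessed after 17 h compound incubation at 37C, using CellTiter-Glo reagent added after the reporter read and luminescence recorded 30 min later.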
(In qHTS, concentration-response curves come from the screen itself.)

The target of assay [2] is Peroxisome proliferator-activated receptor delta (Homo sapiens) (UniProt Q03181). The assay is described as follows: qHTS assay to identify small molecule agonists of the peroxisome proliferator-activated receptor delta (PPARd) signaling pathway (AID 743212; calls by dose curve). The method in brief: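 Steps: seed PPARd-bla HEK293H cells; incubate 5 h, 37 C, 5% CO2; add compounds in DMSO; incubate, 37 C; add LiveBLAzer B/G FRET substrate; hold 2 h at room temperature; measure fluorescence.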
Sequence of Peroxisome proliferator-activated receptor delta (Homo sapiens) (Q03181 whole entry, looked up): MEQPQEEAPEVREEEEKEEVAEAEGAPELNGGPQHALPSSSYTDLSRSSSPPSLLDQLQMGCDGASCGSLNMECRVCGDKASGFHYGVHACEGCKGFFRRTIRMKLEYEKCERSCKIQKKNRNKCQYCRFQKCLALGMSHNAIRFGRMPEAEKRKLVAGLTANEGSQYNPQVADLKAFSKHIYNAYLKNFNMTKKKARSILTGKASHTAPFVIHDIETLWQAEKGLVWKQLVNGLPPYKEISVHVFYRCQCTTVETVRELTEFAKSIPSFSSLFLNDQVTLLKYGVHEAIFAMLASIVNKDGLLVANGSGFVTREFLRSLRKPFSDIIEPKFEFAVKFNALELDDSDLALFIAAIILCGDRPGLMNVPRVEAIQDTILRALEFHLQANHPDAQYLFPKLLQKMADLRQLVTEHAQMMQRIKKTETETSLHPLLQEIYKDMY

Assay [3] in a line: qHTS assay to identify small molecule antagonists of the peroxisome proliferator-activated receptor delta (PPARd) signaling pathway - cell viability counter screen (AID 743213). Note: nearly all actives have a fitted effect of over 50% in size. The method in brief: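 In this counter screen, HEK293H cells carrying a UAS-beta-lactamase reporter are co-treated with test compounds and 300 nM L165041 (final) for 17 h at 37 C; cell viability is quantified by CellTiter-Glo luminescence.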

Assay [4] concerns the target Peroxisome proliferator-activated receptor delta (Homo sapiens) (UniProt Q03181). The assay is described as follows: qHTS assay to identify small molecule antagonists of the peroxisome proliferator-activated receptor delta (PPARd) signaling pathway (AID 743215; active = well fitted inhibition curve with a large enough effect in the signal ratio in the repeat runs, not every such curve was filed as active; the % refers to the signal ratio;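 note: cells stimulated with agonist L165041 at 300 nM final during compound exposure; series mostly up to about 62 µM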). The method, boiled down:
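Plated HEK293H PPARd-bla cells rested 5 h at 37 C and 5% CO2. Compound, then agonist L165041 at 300 nM final, was added; 17 h at 37 C followed. Substrate loading, 2 h room temperature, fluorescence measured.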

A short description of assay [5]: qHTS assay to identify small molecule agonists of the farnesoid-X-receptor (FXR) signaling pathway - cell viability counter screen (AID 743218). Note: nearly all actives have a fitted effect of over 45% in size. The method, boiled down: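 Viability of FXR-bla HEK 293T cells is measured by ATP-based CellTiter-Glo luminescence following 16 h compound treatment at 37 C and a prior 2 h room-temperature beta-lactamase substrate step.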

Assay [6] in a line: qHTS assay to identify small molecule antagonists of the farnesoid-X-receptor (FXR) signaling pathway - cell viability counter screen (AID 743221; active = well fitted cell-killing curve with a large enough effect in the repeat runs, not every such curve was filed as active; note: nearly all actives have a fitted effect of over 50% in size). The method, boiled down: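 Quantitative HTS of the Tox21 10K library run in parallel with the beta-lactamase reporter read. HEK 293T cells carrying a UAS-driven bla reporter got compound and 50 uM CDCA (final) for 16 h; ATP-based luminescence followed.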

Assay [7] deals with Vitamin D3 receptor (Homo sapiens) (UniProt P11473). The experiment in a line: qHTS assay to identify small molecule agonists of the vitamin D receptor (VDR) signaling pathway (AID 743222; calls by dose curve). The method in brief:
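Fluorescence from cleaved LiveBLAzer B/G FRET substrate served as readout. VDR-bla cells had been treated 16 h at 37C with test compounds in DMSO, following a 4 h settling period, and substrate was loaded for 2 h at RT.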

Assay [8] shares this target. The experiment in a line: qHTS assay to identify small molecule antagonists of the vitamin D receptor (VDR) signaling pathway (AID 743223; active = well fitted inhibition curve with a large enough effect in the signal ratio in the repeat runs, not every such curve was filed as active; the % refers to the signal ratio). The method in brief:
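Fluorescence from LiveBLAzer B/G FRET substrate, read after 2 h at room temperature, reflects beta-lactamase reporter activity in VDR-bla cells treated 16 h at 37C with compounds and agonist 1alpha,25-dihydroxyvitamin D3 (3 nM final).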

Assay [9] can be described thus: qHTS assay to identify small molecule agonists of the vitamin D receptor (VDR) signaling pathway - cell viability counter screen (AID 743224). Note: series mostly up to about 63 µM; nearly all actives have a fitted effect of over 50% in size. The method in brief:
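Compounds were pin-transferred onto VDR-bla cells plated 4 h earlier; following 16 h incubation at 37C, cell viability was quantified by CellTiter-Glo luminescence after 30 min at room temperature.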

The nature of assay [10]: qHTS assay to identify small molecule antagonists of the vitamin D receptor (VDR) signaling pathway - cell viability counter screen (AID 743225). Note: nearly all actives have a fitted effect of over 50% in size. The method, boiled down: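 Cells (VDR-UAS-bla HEK 293T) are plated, rested 4 h at 37C, dosed with compound and 3 nM final 1-alpha,25-dihydroxy vitamin D3, and incubated 16 h. Viability is taken from CellTiter-Glo luminescence in the reporter wells.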

Assay [11] in a line: qHTS assay to identify small molecule agonists of the NFkB signaling pathway (AID 1159509; active = well fitted curve in the direction sought with a large enough effect in the signal ratio in the repeat runs, not every such curve was filed as active; the % refers to the signal ratio; note: series mostly up to about 61 µM). The method in brief: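 Readout: FRET fluorescence, 405 nm excitation, 460/530 nm emission; beta-lactamase expression disrupts FRET. Cells: ME-180 stably carrying NF-kB-driven bla reporter. Compound exposure 5 hr, 37 C, 5% CO2.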
Assay [12] in a line: qHTS assay to identify small molecule agonists of the endoplasmic reticulum stress response signaling pathway (AID 1159516; active = well fitted activation curve with a large enough effect in the signal ratio in the repeat runs, not every such curve was filed as active; the % refers to the signal ratio). The method in brief: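 Using a HeLa line with an ESRE-driven beta-lactamase gene, agonist activity was measured by FRET substrate fluorescence (460 and 530 nm emission) after cells were treated with compounds for 5 hr at 37 C and 5% CO2.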
Assay [13] can be described thus: qHTS assay to identify small molecule agonists of the endoplasmic reticulum stress response signaling pathway - cell viability counter screen (AID 1159517; calls by dose curve). The method, boiled down:
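After overnight attachment, ESRE-bla HeLa cells were treated with Tox21 library compounds for 5 hr. CellTiter-Glo luminescence, read 30 min post-addition at room temperature, reported viability.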

Assay [14] can be described thus: qHTS assay to identify small molecule antagonists of the retinoid-related orphan receptor gamma (ROR-gamma) signaling pathway - cell viability counter screen (AID 1159520). Note: nearly all actives have a fitted effect of over 50% in size. The method in brief:
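Cytotoxicity was read from cellular ATP (CellTiter-Glo luminescence) after 16 hr at 37 C with 1 uM doxycycline induction. The inducer was added 2 hr after compound transfer to Tet-on ROR gamma CHO cells.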

The target of assay [15] is Nuclear receptor ROR-gamma (Homo sapiens) (UniProt P51449). The experiment in a line: qHTS assay to identify small molecule antagonists of the retinoid-related orphan receptor gamma (ROR-gamma) signaling pathway (AID 1159521). The method in brief: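 RORγ antagonism is scored from reduced reporter luminescence in Tet-on CHO cells. Induction used 1 uM final doxycycline hyclate for 16 h at 37 C, following a 2 h compound exposure.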

Assay [16] can be described thus: qHTS assay to identify small molecule agonists of the AP-1 signaling pathway - cell viability counter screen (AID 1159525; calls by dose curve; note: nearly all actives have a fitted effect of over 55% in size). The method, boiled down:
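Intracellular ATP by Cell Titer Glo luminescence (30 min, RT) in the same ME-180 AP-1-bla wells after the 5 h compound exposure at 37 °C. Normalised to tetra n-octyl ammonium bromide and DMSO controls.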

Assay [17] is described as follows: qHTS assay to identify small molecule agonists of the AP-1 signaling pathway (AID 1159526; calls by dose curve; note: potency is the fitted concentration of half-maximal effect).
In assay [18] the target is Bile acid receptor (Homo sapiens) (UniProt Q96RI1). The experiment in a line: qHTS assay to identify small molecule antagonists of the farnesoid-X-receptor (FXR) signaling pathway (AID 743217; active = well fitted inhibition curve with a large enough effect in the signal ratio in the repeat runs, not every such curve was filed as active; the % refers to the signal ratio). The method in brief:
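Screen of the Tox21 10K library in quantitative HTS format using FXR-UAS-bla HEK 293T reporter cells. Agonist chenodeoxycholic acid, 50 uM final, added with compounds; 16 h incubation at 37 °C; beta-lactamase FRET fluorescence measured.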

Assay [19] has the same target. The assay is described as follows: qHTS assay to identify small molecule agonists of the farnesoid-X-receptor (FXR) signaling pathway (AID 743220; active = well fitted activation curve with a large enough effect in the signal ratio in the repeat runs, not every such curve was filed as active; the % refers to the signal ratio). The method, boiled down:
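FXR-UAS-bla HEK 293T cells carrying a UAS-driven beta-lactamase reporter were plated for 5 h at 37C/5% CO2, then exposed to DMSO-dissolved Tox21 10K compounds for 16 h at 37C. A LiveBLAzer B/G FRET substrate was loaded for 2 h at room temperature before fluorescence reading.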

Records with an inconclusive call do not appear. A structure can be active in one record and inactive in another. Active and inactive are the calls of the source. Unless noted, calls come from the whole dose curve; as a rule, active = well fitted curve in the direction sought with a large enough effect in the repeat runs; inconclusive = weak or mixed curves; inactive = no such curve, though single readings can be large; an effect the other way counts as inactive or inconclusive.

Sequence of Bile acid receptor (Homo sapiens) (Q96RI1 whole entry, looked up): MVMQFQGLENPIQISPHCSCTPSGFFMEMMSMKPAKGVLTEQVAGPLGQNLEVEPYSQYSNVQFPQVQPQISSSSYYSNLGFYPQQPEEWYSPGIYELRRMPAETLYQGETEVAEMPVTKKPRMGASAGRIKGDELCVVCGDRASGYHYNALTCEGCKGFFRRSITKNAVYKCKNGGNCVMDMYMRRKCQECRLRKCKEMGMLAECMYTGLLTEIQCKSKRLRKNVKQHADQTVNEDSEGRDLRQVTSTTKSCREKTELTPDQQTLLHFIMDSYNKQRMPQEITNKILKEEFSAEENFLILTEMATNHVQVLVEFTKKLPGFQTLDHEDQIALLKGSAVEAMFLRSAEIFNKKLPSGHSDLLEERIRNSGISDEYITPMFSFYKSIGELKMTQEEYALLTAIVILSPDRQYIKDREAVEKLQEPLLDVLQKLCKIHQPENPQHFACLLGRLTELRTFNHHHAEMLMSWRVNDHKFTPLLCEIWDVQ
Sequence of Vitamin D3 receptor (Homo sapiens) (P11473 whole entry, looked up): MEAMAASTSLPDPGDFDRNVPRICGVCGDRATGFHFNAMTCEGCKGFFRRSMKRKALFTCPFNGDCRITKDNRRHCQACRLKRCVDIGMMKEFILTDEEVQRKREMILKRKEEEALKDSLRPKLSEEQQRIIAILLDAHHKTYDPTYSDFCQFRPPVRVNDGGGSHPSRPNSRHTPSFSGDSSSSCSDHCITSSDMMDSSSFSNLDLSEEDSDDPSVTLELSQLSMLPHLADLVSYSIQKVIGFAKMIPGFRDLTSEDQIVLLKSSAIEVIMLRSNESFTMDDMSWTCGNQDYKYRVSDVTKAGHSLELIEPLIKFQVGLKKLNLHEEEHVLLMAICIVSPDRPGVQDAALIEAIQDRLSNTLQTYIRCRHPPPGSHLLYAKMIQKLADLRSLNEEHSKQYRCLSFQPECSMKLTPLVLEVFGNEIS

`O=C(O)/C=C\C(=O)O`: the outcome in assay [1], in assay [2], in [3], in assay [4], in assay [5] and in assay [6] was inactive. Besides, the molecule was classed as inactive in assay [7], in assay [8], in [9], in assay [10], in assay [11] and in assay [12]. Besides, the call in [13] was inactive. Further, the Potency result in [14], in [15], in assay [16] and in assay [17] was “inactive” in each case.

Consider `Cn1cc[nH]c1=S`, for which the outcome in assay [1], in [2], in [3], in [4], in [5] and in assay [6] was inactive. The molecule was classed as inactive in [7], in [8], in assay [10], in assay [11], in assay [12] and in assay [13]. For the same molecule, the Potency result in [14], in assay [15] and in [16] was “inactive” throughout. Moreover, the Potency in assay [17] was 54.9 µM (active) and inactive.

Take `Cc1noc(NS(=O)(=O)c2ccc(N)cc2)c1C`: the call in assay [1], in assay [2], in [3], in assay [4], in assay [5] and in assay [19] was inactive. Besides, the result in [6], in assay [11], in assay [12] and in assay [13] was inactive. Moreover, the Potency result in assay [18], in [14], in [16] and in assay [17] was “inactive” in each case.

As to `O=C(O)c1cc(N=Nc2ccc(S(=O)(=O)Nc3ccccn3)cc2)ccc1O`, the call in assay [1], in [2], in assay [3], in assay [4], in [5] and in assay [6] was inactive. Also, the molecule was called inactive in [7], in assay [8], in assay [9], in [10], in assay [11] and in assay [12]. For the same molecule, in assay [13], the call was inactive. Further, the Potency result in assay [14], in [15], in [16] and in [17] was “inactive” each time.

In the case of `Nc1ccc(C(=O)O)cc1`, the result in assay [1], in [2], in [3], in assay [4], in [5] and in assay [19] was inactive. Further, the result in assay [6], in assay [10], in assay [11], in assay [12] and in assay [13] was inactive. Moreover, the Potency result in assay [18], in assay [14], in assay [15], in assay [16] and in [17] was “inactive” each time.

Consider `CCOc1ccc(NC(=O)CC(C)O)cc1` (stereo unspecified), for which the outcome in assay [1], in [2], in assay [3], in assay [4], in assay [5] and in assay [19] was inactive. The molecule was called inactive in assay [6], in assay [10], in [11], in assay [12] and in assay [13]. The Potency entry in assay [18], in assay [14], in assay [15], in [16] and in [17] was “inactive” in each case.

With `CC(=O)Nc1nnc(S(N)(=O)=O)s1`, the molecule was called inactive in [1], in assay [3], in assay [5], in [6], in assay [9] and in [10]. Besides, the molecule was called inactive in assay [11], in [12] and in assay [13]. In addition, the Potency entry in [14], in [15], in assay [16] and in assay [17] was “inactive” in each case.

For `CCCCC1C(=O)N(c2ccccc2)N(c2ccccc2)C1=O`, the outcome in assay [1], in [3], in [5], in assay [19], in assay [6] and in assay [7] was inactive. The molecule was classed as inactive in assay [8], in assay [10], in [11], in [12] and in [13]. Also, the Potency entry in [18], in [14], in [15], in [16] and in assay [17] was “inactive” each time.

In the case of `O=C(C1CCCCC1)N1CC(=O)N2CCc3ccccc3C2C1` (stereo unspecified), the result in assay [1], in assay [2], in assay [3], in assay [4], in [5] and in assay [6] was inactive. Besides, the result in [7], in assay [8], in [10], in [11], in assay [12] and in assay [13] was inactive. For the same molecule, the Potency result in assay [14], in [15], in [16] and in assay [17] was “inactive” in each case.
